{"source": "the supplement of paper PMC6555819"}
{"tested_on": "VDR:RXRa (NR concentration 270 nM, RXRa partner concentration 90 nM)", "experiment": "PBM binding z-score (relative to random genomic background probes); higher = stronger binding; sequences stand for … in GC…GCGATTGACAGCGTAGAATGAAGG", "experimental": "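Protein-binding microarray (Agilent 4x180K custom design, double-stranded 60-nt probes: 5' GC cap, 34-nt variable region, 24-nt constant primer region; full probe sequence given). Purified or IVT nuclear receptor:RXRα heterodimers (3:1 NR:RXRα, mostly 270:90 nM) or homodimers were incubated for 1 h in PBS with 2% milk and no ligand, then detected with Alexa488 antibodies. Fluorescence from o1-orientation probes (~5 replicates averaged) was converted to z-scores against 500 random hg19 background probes. Variable regions are seed direct-repeat (DR0–DR5) sites, all their single-nucleotide variants and half-site ablations.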"}
{"sequence": "TTACCAAGGTGACAGGTCGTTGATGCACGCCTTG", "PBM binding z-score": 0.821}
{"sequence": "CCTAATGGGCCATCAGGTCATTGATATCAACGTT", "PBM binding z-score": 2.04}
{"sequence": "CCAGACAGGTGAAAGGTTACTCAGTCTGGTACGC", "PBM binding z-score": 2.35}
{"sequence": "CTTCCAAGGTCAGCAGGTCAGTGAAAGCGACGTG", "PBM binding z-score": 4.03}
{"sequence": "CCTTACGCGTCAAGGTTATAGCACGGGTGGTACG", "PBM binding z-score": 0.442}
{"sequence": "AGAATGACGTTAAGATCAGGGAAACAGAATACAT", "PBM binding z-score": -0.215}
{"sequence": "TAGCCTAGGTCATGCGGGCGAGTATAGTGTCGGC", "PBM binding z-score": 1.72}
{"sequence": "ATATGTAGCTTACATCCGGGTCATTCAGGCTATG", "PBM binding z-score": 2.82}
{"sequence": "GCTTACTGGTCAAAGGTTATAGCATGAATAGAAT", "PBM binding z-score": 2.42}
{"sequence": "TATACAGGGTCAAAGACCAGAGTACGAATGTCGA", "PBM binding z-score": 4.43}
{"sequence": "CCTATTAATTGACCATAAGGGCAACCGAAGCTCG", "PBM binding z-score": 0.371}
{"sequence": "TCATATAGGTAAACGGGTGAAAGTCCGTAAGTTA", "PBM binding z-score": 1.16}
{"sequence": "AGTCAAAGTTCACTAGGAAACGTAAGATTCAGCT", "PBM binding z-score": 3.48}
{"sequence": "TGTCAAATTTCAAAGGTAACGTAAGTATCCACAC", "PBM binding z-score": 0.605}
{"sequence": "ATACCAAGGTGATCGTGAGGTCGTTGACACTAAC", "PBM binding z-score": 3.35}
{"sequence": "CCTAGTTGGTCAGGAGGTCACCCACCGGATATGA", "PBM binding z-score": 3.66}
{"sequence": "ATATGTAGGTGACATCCGGGTCATTCAGGCTATG", "PBM binding z-score": 4}
{"sequence": "CAAACTAGGTCAAAAGTCAAAGTCGAGCCAACCA", "PBM binding z-score": 2.46}
{"sequence": "ATCGAAAGGTCGCCGAGGTGAGTATACACCGTTT", "PBM binding z-score": 5.39}
{"sequence": "TCTAGTTGGTCAAAGGTCACCCACTCGAAATGCG", "PBM binding z-score": 5.09}
{"sequence": "GTACCAAGGTGAATGGGTCGTTGATGAGTAGGCG", "PBM binding z-score": 1.06}
{"sequence": "TCTCCGAGGACACGAAAGGTCAGAGCTCGACATC", "PBM binding z-score": 3.72}
{"sequence": "GCGACTGGGGCCAAGCAGGTTACCATAAGGTTGG", "PBM binding z-score": 0.713}
{"sequence": "CAGACTGGGGCAAAGGTTACCATACTCAGTACGA", "PBM binding z-score": 1.93}
{"sequence": "CGAACTAGGTCTTTGACAGGACAGTGAATAGTAA", "PBM binding z-score": -0.318}
{"sequence": "GCTATTAGTTGAAAGTGCAACCGAATGATTCTCG", "PBM binding z-score": 0.133}
{"sequence": "AGAACGAGGGCACGCTGTGTTGATAGCAGAGTAG", "PBM binding z-score": 0.783}
{"sequence": "GATACAGGGTCAAGGCCAGGGTACGCGTATTGAT", "PBM binding z-score": 4.71}
{"sequence": "ACTATTAGTTGACTTAGGGCTACCGATACGACGC", "PBM binding z-score": -0.0525}
{"sequence": "CCTTCTGGGCCAAAAAGGTCATTGATGCCGATAA", "PBM binding z-score": 4.86}
{"sequence": "CCGAGTAGGCTATGGGGCATTCAGGCAACGGTGA", "PBM binding z-score": -0.947}
{"sequence": "GCTAGTTGGTCAATAAAAGGTCACACACCGGTCG", "PBM binding z-score": 4.16}
{"sequence": "CAAACTAGGTCAGGAGGTCAAAGTCCGCTTCCCG", "PBM binding z-score": 5.18}
{"sequence": "TGTACAGGGTCAAAGGCCAGAGTACGAATGTCGA", "PBM binding z-score": 4.59}
{"sequence": "CAAACTAGGTCACCGGACGGTCAAAGTCCGCATG", "PBM binding z-score": 3.59}
{"sequence": "TCATATAGGTAAAAGGTGCAAGTCGGTGTGGTAA", "PBM binding z-score": 1.09}
{"sequence": "CCTCGGAAGACAGAAGGTCAGAGCTGTCCGCTTT", "PBM binding z-score": 1.01}
{"sequence": "AGAATGAGGGTATTAAGATCAGGGAATTGCGGTC", "PBM binding z-score": 0.128}
{"sequence": "ACTTACGGGTCAACGAGGTTATAGCCCGCGTATA", "PBM binding z-score": 7.59}
{"sequence": "CGTCGAAGGTCAAGGTCAGTGAAAGAGACTCGAA", "PBM binding z-score": 4.25}
